Only some compounds are listed: those with a hit (about 9.2% of all), similar ones and a draw of the others.
Rab9 prom act: activates the Rab9 promoter. Huh7 Rab9 promoter-luciferase reporter, luminescence, 24 h. Potency, µM (doses to about 9.22 µM), for the others: at the top dose activation, negative = inhibition, hits mostly activators. 320,000 compounds, 2.8% hits. AID 485297; also: % of control where 0% means no effect; nearly all actives have a fitted effect of over 60% in size
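Quantitative HTS format; Huh7 Rab9-luciferase reporter cells (1500/well) receive compound 2 h post-plating, incubate 24 h at 37 °C, then get luciferase reagent for 10 min before luminescence reading.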
SMN2 splice enh: increases expression of the SMN2 splice variant. HEK293 SMN2-luciferase splicing reporter, luminescence, 30-36 h. Potency, µM (titrated, usually from 46.1 µM), for inactives: at the highest dose activity change, positive = activation, most hits filed as activators. 210,000 compounds, 2.8% hits. AID 1458; also: % of control where 0% means no effect; nearly all actives have a fitted effect of over 55% in size
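HEK293 cells carry an SMN2 minigene-luciferase reporter in which exon 7 inclusion puts luciferase in frame. Cells were seeded at 2000 cells/well, attached for 10-12 hours, then exposed to compounds for 30-36 hours at 37C before ONE-Glo luminescence.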
ELG1 DNA repair: blocks ELG1-dependent DNA repair in HEK293T cells. HEK293T ELG1-luciferase reporter, luminescence, 16 h; DNA damage induced by 5-fluorouridine. Potency, µM (doses to about 46.1 µM), for inactives: top-dose activity change, negative = inhibition, actives largely listed as inhibitors. 330,000 compounds, 2.3% hits; also: % is scaled to controls: 0 for no effect and ±100 for the full control effect; nearly all actives have a fitted effect of over 55% in size
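DMSO vehicle served as the neutral condition. Each well held 2,000 cells given 5-fluorouridine plus compound; after 16 hr at 37 °C/5% CO2, ONE-Glo was added and luciferase measured 30 min later.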
FLuc modulator: counter-screen for miR-21 project: firefly luciferase inhibitors or activators. Potency, µM (series often up to 57.5 µM), without a hit: top-dose activity change, negative = inhibition, most hits filed as inhibitors. P08659. purified FLuc, Km substrates, luminescence inhibition. 360,000 compounds, 6.9% hits;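 also: plate controls were vehicle for no effect and reference inhibitor for full effect; nearly all actives have a fitted effect of over 55% in size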
Target sequence (P08659 whole entry, looked up): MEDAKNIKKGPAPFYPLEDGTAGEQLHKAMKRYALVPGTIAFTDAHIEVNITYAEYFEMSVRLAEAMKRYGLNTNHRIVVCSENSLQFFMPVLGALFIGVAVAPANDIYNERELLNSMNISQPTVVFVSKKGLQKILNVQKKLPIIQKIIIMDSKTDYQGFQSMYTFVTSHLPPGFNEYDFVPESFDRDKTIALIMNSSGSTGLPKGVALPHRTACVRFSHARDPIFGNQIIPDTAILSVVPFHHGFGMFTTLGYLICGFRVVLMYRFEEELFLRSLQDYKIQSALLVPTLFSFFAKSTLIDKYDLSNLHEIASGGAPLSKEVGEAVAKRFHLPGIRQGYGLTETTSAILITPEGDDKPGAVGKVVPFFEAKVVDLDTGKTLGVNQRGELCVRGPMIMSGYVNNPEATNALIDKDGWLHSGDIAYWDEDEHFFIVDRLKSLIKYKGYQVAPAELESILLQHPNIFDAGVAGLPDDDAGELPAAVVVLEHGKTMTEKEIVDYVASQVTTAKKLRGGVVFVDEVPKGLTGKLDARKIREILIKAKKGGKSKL
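Purified P. pyralis luciferase, 10 nM final, with Km-level 10 uM D-luciferin and 10 uM ATP in 50 mM Tris acetate pH 7.5, 10 mM Mg acetate, 0.01% Tween-20, 0.05% BSA; 6-point qHTS titration about 60 µM downward; luminescence read.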
ELG1 genotox: induces genotoxicity in HEK293T cells with luciferase-tagged ELG1. HEK293T ELG1-luciferase reporter, luminescence, 16 h. Potency, µM (titrated, usually from 46 µM), inactives show at the highest dose activity change, positive = activation, usual class: activators. 330,000 compounds, 1.3% hits. AID 504466; also: % of control where 0% means no effect; nearly all actives have a fitted effect of over 60% in size
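DMSO vehicle served as control against compound-treated ELG1-luciferase HEK293T cells; exposure lasted 16 hr at 37 °C and 5% CO2, followed by ONE-Glo luminescence detection after 30 min.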
NPC1 prom act: NPC1 promoter activation; Huh7 NPC1 promoter luciferase reporter, 24 h; Potency, µM (top dose mostly 9.22 µM), inactives show at the highest dose activation, hits mostly activators; 320,000 compounds, 2.4% hits; AID 485313; also: % of control where 0% means no effect; nearly all actives have a fitted effect of over 60% in size
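Huh7 cells stably carrying NPC1 promoter–luciferase, plated in Opti-MEM with 10% FBS for 2 h, were exposed to compound in DMSO for 24 h at 37 °C; luciferase reagent was added for 10 min and luminescence read.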
An asterisk follows results filed as active; ? = inconclusive; . = not tested or not shown; [ ] = dose if it differs, or a comment. Calls follow the shape of the dose curve; as a rule, active = well fitted curve in the direction sought with a large enough effect; inconclusive = small, poorly fitted or top-dose-only effect, or another doubt; inactive = no such curve, though single readings can be large; an effect the other way counts as inactive or inconclusive. Potency is read from the fitted curve at half-maximal effect.

SMILES	Rab9 prom act	SMN2 splice enh	ELG1 DNA repair	FLuc modulator	ELG1 genotox	NPC1 prom act
Cc1ccc(NC(=O)NNC(=O)c2cc3ccccc3cc2O)cc1C	8%	.	7%	-3%	5%	1%
Cc1ccc2nc(C(F)C(F)(F)F)[nH]c2c1 (stereo not given)	1%	.	?	19µM*	7%	-4%
O=C(Nc1nc(-c2ccc(Cl)s2)cs1)c1ccccc1	29%	-25%	-4%	27µM*	11%	14%
Nc1nc(-c2ccc(Oc3ccccc3)cc2)cs1	?	.	?	13µM*	?	?
COc1ccccc1CNC(=O)CSC(=S)N1CCCC1	2%	.	0%	1%	9%	-2%
Cc1ccc(C(=O)COC(=O)c2ccc(O)cc2)cc1	3.2µM*	.	?	11µM*	?	?
COc1ccc(C(=O)Nc2nccs2)cc1	3.2µM*	.	?	19µM*	?	2.2µM*
Cc1ccc(NC(=O)CSc2nncn2N)cc1C	-2%	.	-4%	1%	5%	-4%
CC(NC(=O)Cn1c(NCCO)nc2ccccc21)C1CC2CCC1C2 (stereo not given)	4%	-5%	19%	-1%	-5%	-4%
COc1ccc(CCN(C)C(=O)c2cc(-c3ccccc3)nc3ccc(C)cc23)cc1OC	3%	.	?	2.4µM*	?	?
O/C(=C\c1nc2ccccc2[nH]1)c1cccs1	4µM*	.	?	13µM*	?	3.5µM*
O=C(CNC(=O)c1ccc(Br)o1)NCC(=O)OCc1ccccc1	1%	.	9%	3%	-7%	1%
Nc1ccc2nc(-c3ccccc3)[nH]c2c1	3.2µM*	18µM*	?	7.6µM*	?	3.2µM*
Cc1[nH]n(-c2ccc([N+](=O)[O-])cc2)c(=O)c1C=NCC1CCCO1 (stereo not given)	?	29%	?	?	?	23%
COc1cc2[nH]c3c(N4CCN(c5ccccn5)CC4)ncnc3c2cc1OC	5%	-39%	?	13µM*	-5%	-13%
COc1ccccc1C(=O)Nc1nc2cc3c(cc2s1)OCCO3	0.71µM*	.	?	0.67µM*	2.1µM*	?
O=C(Oc1ccc(/C=N/Nc2ccccc2)cc1)c1ccccc1	7%	-17%	?	?	?	20%
CCN(CC)S(=O)(=O)c1cccc(C(=O)N/N=C/c2ccccc2OCC(=O)O)c1	-3%	2%	0%	27µM*	-1%	-4%
CC1CCc2c(sc(NC(=O)C3=COCCO3)c2C(N)=O)C1 (stereo not given)	1.6µM*	.	?	0.76µM*	?	2.5µM*
COc1cccc(/C=N/NC(=O)C[n+]2ccccc2)c1O	-8%	18%	?	?	1%	1%
COc1ccc(NC(=O)c2cccc3ccccc23)cc1	18%	.	6%	?	8%	14%
CN(C)S(=O)(=O)c1cccc(NC(=O)COC(=O)/C=C/c2ccco2)c1	2%	2%	?	?	1%	-8%
O=C(CNc1cc(S(=O)(=O)N2CCOCC2)ccc1NCC1CCCO1)Nc1ccc(C(F)(F)F)cc1 (stereo not given)	1%	.	?	-1%	-7%	6%
CCOc1ccc(NC(=O)CN(C)C(=O)c2cc([N+](=O)[O-])ccc2N2CCOCC2)cc1OCC	-6%	.	-10%	5%	5%	-3%
COc1ccc(C(=O)Nc2ccccc2C(=O)N/N=C/c2cccc3ccccc23)cc1	?	-60%	?	0.085µM*	-9%	?
SMILES	Rab9 prom act	SMN2 splice enh	ELG1 DNA repair	FLuc modulator	ELG1 genotox	NPC1 prom act
c1ccc(NN(Cc2cnccn2)c2ccccc2)cc1	.	-14%[9.22 µM]	.	.	.	.
O=C(CCSCc1cccc(F)c1)NCCc1ccccc1	1%	.	7%	-12%	1%	2%
Cc1cccc(-c2cc3nc(-c4ccccc4)cc(N4CCC5(CC4)OCCO5)n3n2)c1	1%	-33%	?	2%	-6%	-1%
O=S(Cc1ccc(Br)cc1)Cc1nnc(SCc2ccc(Br)cc2)n1-c1ccccc1 (stereo not given)	-25%	-71%	?	3%	-5%	-8%
Cc1ccc(Nc2nc(-c3sc(C)nc3C)cs2)cc1	0%	.	-26%	12µM*	18%	-18%
CC(=O)c1ccc(NC(=O)N2CCc3ccccc3C2)cc1	?	22µM*	?	?	24%	21%
COc1ccc(NC(=O)CCOc2ccccc2F)cc1S(=O)(=O)N1CCCCC1	.	.	23µM*	.	-6%	.
COc1ccc(S(=O)(=O)N2CCOCC2)cc1NC(=O)CSc1nnc2c(n1)[nH]c1ccccc12	-3%	.	23µM*	?	-7%	3%
O=C(Nc1cccc2nsnc12)c1cccnc1	1%	-37%	-18%	4%	0%	0%
CN(C)c1ccc(/C=N\Nc2ccccn2)cc1	0.63µM*	.	?	0.95µM*	5.2µM*	0.89µM*
COc1ccc(/C=C/C(=O)O)cc1S(=O)(=O)N1CCC(C)CC1	-10%	.	8%	1%	-1%	2%
CC(=O)c1ccc(NC(=O)CN(c2c(C)cccc2C)S(C)(=O)=O)cc1	?	.	?	?	16%	?
Cc1ccc(-c2noc(COC(=O)c3ccco3)n2)cc1	4%	.	?	9.5µM*	12%	20%
Cc1nc(C)c(-c2ccc(SCC(=O)Nc3cccc(F)c3)nn2)s1	-14%	.	?	?	-17%	-11%
COc1cccc(-c2noc(-c3cccnc3)n2)c1	2.5µM*	20µM*	?	5.4µM*	?	3.5µM*
COc1ccc(-n2cnc3cc(N)ccc32)cc1	20%	14µM*	?	?	?	26%
COC(=O)c1ccc(C2OCC(C)(C)CO2)cc1	?	?	?	27µM*	19%	?
CC1=NN(C(=O)COc2ccc(C)c(C)c2)C(O)(c2ccc(Cl)cc2)C1 (stereo not given)	0%	6%	-2%	-2%	-3%	-1%
COc1ccc(N=Cc2ccc(-c3ccccc3)o2)cc1	-12%	.	-11%	3µM*	12%	-3%
Cn1nc(C(F)(F)F)c(/C=N/OC(=O)c2ccccc2Cl)c1SCc1ccccc1Cl	-10%	-26%	13µM*	-2%	-16%	-6%
COc1ccc(NC(=O)c2cc3ccc(O)cc3o/c2=N\O)cc1	28%	.	?	0.27µM*	?	?
Cc1cc(N/N=C/c2c[nH]c3ccccc23)c2ccccc2n1	2%	-7%	17%	-7%	1%	8%
Nc1ccc2c(c1Cl)C(=O)c1ccc(N)c(Cl)c1C2=O	2.2µM*	.	?	12µM*	?	?

Compound activity (PubChem)
